# Measurements reported in the supplement of paper PMC3334620.
# Over roughly 33,000 sequences, “E-score (-0.5 to 0.5)” has its median near -0.036; the highest 2% begin near 0.37. The sample holds the highest values, similar sequences and a random draw of the others, so the mix is not that of the screen.
# Biological target: T1, Yer064c (UniProt P40041)
# T1 sequence: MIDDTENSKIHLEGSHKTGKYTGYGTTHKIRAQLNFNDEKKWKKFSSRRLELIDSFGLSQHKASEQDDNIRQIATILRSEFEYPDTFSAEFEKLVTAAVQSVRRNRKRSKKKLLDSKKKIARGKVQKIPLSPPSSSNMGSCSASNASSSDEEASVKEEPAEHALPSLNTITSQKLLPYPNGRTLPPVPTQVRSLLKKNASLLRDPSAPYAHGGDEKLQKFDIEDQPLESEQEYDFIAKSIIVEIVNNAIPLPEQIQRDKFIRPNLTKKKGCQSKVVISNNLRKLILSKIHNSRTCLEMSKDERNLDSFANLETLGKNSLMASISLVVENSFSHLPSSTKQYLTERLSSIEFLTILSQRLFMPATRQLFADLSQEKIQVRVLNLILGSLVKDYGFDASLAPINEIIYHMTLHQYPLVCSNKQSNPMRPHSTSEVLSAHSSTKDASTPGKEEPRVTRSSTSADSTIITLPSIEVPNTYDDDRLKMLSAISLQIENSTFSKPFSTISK
# Assay: PBM E-score (8-mer binding enrichment) (E-score (-0.5 to 0.5)); higher = stronger / more preferred TF binding
# Conditions: protein concentration: 200 nM; construct: GST-full length
# Method: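 Universal 'all 10-mer' protein binding microarrays (Agilent AMADID 015681) probed with GST-tagged S. cerevisiae TFs (full-length or DBD) made by in vitro transcription/translation (PURExpress), about 100-200 nM. Bound TF was detected with fluorescent anti-GST. Each ungapped 8-mer (which stands for itself and its reverse complement) is scored by the PBM enrichment score (E-score), a modified Wilcoxon-Mann-Whitney statistic from -0.5 to +0.5, computed with the Universal PBM Analysis Suite. Scale: above 0.35 generally sequence-specific binding.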
row,Sequence,PBM E-score
1,TACTAATA,-0.1
2,AGACTGCA,0.201
3,AAGTCGCC,0.222
4,AACTCACG,0.211
5,GAGCGTAA,0.0724
6,ATCTGGCA,-0.118
7,AATGAGTG,0.249
8,AGTCTTAT,0.383
9,AATAGGAG,-0.113
10,CAATCCGG,-0.0586
11,AAAGTGAC,0.305
12,AACGACTA,0.393
13,CACTCCCA,0.0058
14,GACTACGA,0.413
15,AGAATCCC,0.0788
16,CACTATGC,0.0417
17,GCTAGTTA,0.00744
18,AGTAAACC,-0.0239
19,CAAACCGC,-0.0599
20,GACTAATA,0.445
21,AATTGTAG,0.13
22,CCTTTACC,-0.149
23,CAGTCACC,0.423
24,AAAGAGTT,0.219
25,CCTTCGGC,-0.197

row,Sequence,PBM E-score
1,AGTGACGG,-0.0747
2,ATGACGTA,0.0562
3,ATTAATTG,0.238
4,AATATGGA,-0.0374
5,ACGATTCG,0.0252
6,CCTTCCCA,-0.0175
7,ATGATTAC,0.472
8,AATCACTA,0.373
9,CGTGACTC,0.481
10,GAACTCAA,0.145
11,GCTGATTA,0.392
12,TAGCTCCA,-0.0907
13,ATCATGAG,0.34
14,AGACACCG,0.11
15,GCCCCCAC,-0.265
16,GGGACTTA,-0.0167
17,CGTCATGC,-0.173
18,CTTGACCC,-0.164
19,AGAGTCTC,0.332
20,TCCAGCCA,-0.198
21,CCATCCCA,0.0189
22,AGTCAGTC,0.442
23,ACGCGACG,-0.164
24,CAAGCGAC,-0.0326
25,CACTACGC,-0.197

row,Sequence,PBM E-score
1,CGGACTGA,0.178
2,CAGGACTC,0.344
3,GGACCATA,-0.109
4,AAATCATG,0.385
5,AACGTCCG,-0.343
6,AGTCGTAA,0.378
7,CATCATCA,0.161
8,CACGAGTG,-0.125
9,ACTTGACG,-0.0474
10,GCGTCAGA,-0.116
11,GGACTCGA,0.118
12,AGTCAGGG,0.439
13,AGTTAGCG,-0.0192
14,TAGTTGAA,0.127
15,AACAGTCG,0.209
16,CACTCGCC,-0.0244
17,GAGTTCGA,0.185
18,CCCTCTTA,-0.103
19,CGATCATA,0.0235
20,GCGAGTCC,0.262
21,AAATGAGG,-0.229
22,GCCATGAC,0.307
23,TGGCTCAA,0.332
24,GCGACTCC,0.39
25,CTATAGCC,-0.0342

row,Sequence,PBM E-score
1,CTACTGAC,0.177
2,AAAGTGAG,0.188
3,ATATCTCA,0.0798
4,CCCGAGGG,-0.0969
5,ACGCGTGC,-0.0231
6,AAGCGACT,0.369
7,ACTCTTAG,0.198
8,CAGTGAAA,0.0766
9,ACCTTGGA,-0.0702
10,ACTCACCC,0.401
11,CATAGGCC,-0.158
12,ATCGATGC,-0.198
13,AGTATGGC,0.0363
14,CAGTGATC,0.0804
15,AATCACTC,0.385
16,TAATCCGA,0.205
17,AGTGATGA,0.261
18,GCAGTCAC,0.435
19,AATGACTG,0.441
20,ATAGTCGC,0.389
21,AGTCATAG,0.482
22,ACAATCAA,0.202
23,CCGTTCGA,0.0719
24,AGCTGACG,-0.134
25,GCGGTTAC,0.0193

row,Sequence,PBM E-score
1,GTTGGCAA,-0.14
2,AGATAGTA,0.177
3,GGTGAGCA,-0.00163
4,CTGGAGTA,0.0648
5,AACTAAAC,-0.0459
6,ACGCACAG,-0.247
7,CTTAGTAA,0.161
8,CGTCACTC,-0.0803
9,GGTCAAGA,-0.0401
10,AGCCCAAA,0.141
11,CGGACTAA,0.342
12,ACGGCCTC,-0.163
13,AAGTCACA,0.414
14,AAGTCACC,0.447
15,ACAGAGTC,0.37
16,ACCGGCAG,-0.243
17,CAGATGAC,0.215
18,GACTAATC,0.439
19,CGGCTGAA,0.0435
20,AGTCCTAA,0.366
21,ATGATTGG,0.286
22,CGAAGTCA,0.437
23,CAAGACTC,0.429
24,GCGACACC,-0.173
25,AATCAGAG,0.269

row,Sequence,PBM E-score
1,AAAAGTCC,-0.0242
2,GACGAGTA,0.178
3,AGAAGGGG,-0.324
4,CCTGACTC,0.481
5,GACTCCGC,0.406
6,CATGATCC,0.0741
7,GGTCATCA,0.228
8,GTCAGTCA,0.451
9,ATTTGTCG,-0.0532
10,AGAACGTG,-0.217
11,AATCGTGC,0.137
12,TCAGCGAA,0.186
13,AGTCATCG,0.492
14,GCGGAACA,0.0307
15,AAGATGCC,-0.214
16,ATCCATTC,0.0758
17,CCGACAAA,-0.0238
18,AGCGCGGG,0.00652
19,CGTCGAGA,0.0495
20,CCAGAGGC,-0.335
21,ATGTAATC,0.291
22,TATTCCAA,-0.0766
23,GATTAATC,0.391
24,TGACTCCA,0.479
25,CCTGACAA,-0.124

row,Sequence,PBM E-score
1,CATTCAAA,-0.0755
2,CTATCATC,-0.0157
3,GGCCGGAA,-0.146
4,ACATTCAT,0.0768
5,AATACCAC,-0.172
6,AAGACACA,0.0498
7,AGTAGTCC,0.302
8,AGACTACG,0.322
9,CAATCACG,0.296
10,ACACTCTG,-0.0556
11,AATAAGAC,0.175
12,ACGAGCGA,-0.0924
13,TTAGTGAA,0.178
14,CATCATTC,0.0981
15,GCCGTCGA,-0.0942
16,AGTCAGTG,0.427
17,CCTATAGC,-0.178
18,CGTCAACC,-0.225
19,AGACCAGG,-0.166
20,ATAATCAG,0.33
21,ACAAGACG,-0.027
22,CGACTAAC,0.43
23,CCTCTGCA,-0.264
24,GCGAAAAC,-0.131
25,GGTAGTCA,0.479

row,Sequence,PBM E-score
1,AAGGCAGG,-0.192
2,CACCCTGC,0.118
3,CCACTAAG,0.0593
4,CAATCATA,0.371
5,CGTACGCA,-0.195
6,ACAGCCTA,-0.0814
7,GCTAGTCC,0.0288
8,GATAGTCC,0.296
9,CTCATGAC,0.381
10,GGTAGGGA,-0.0117
11,CAGTCGTA,0.265
12,GACTACGC,0.391
13,AGGCCTCG,-0.184
14,CTTGTGAC,0.222
15,AAAATATA,0.102
16,TAGAGTGA,0.171
17,CCCGACTC,0.389
18,TACTACCA,0.00773
19,ACATTCTA,0.0824
20,AAATGACG,0.0769
21,ACGACTTC,0.324
22,CAACGTAC,-0.0947
23,ACTCGTAT,0.107
24,AGTCATTC,0.482
25,CAACTCCG,-0.12

row,Sequence,PBM E-score
1,AGAGACTA,0.347
2,GAGACTCC,0.367
3,AGAATCAA,0.243
4,ATCGACTC,0.304
5,ACGACGAT,0.023
6,GAGTCTTA,0.453
7,ATCGCTGA,0.0828
8,TAGAAAGA,0.113
9,CAAACGAC,0.0734
10,AGTCATTG,0.475
11,CGGGTAAC,-0.0478
12,GTAGCGAA,-0.0282
13,CACTCGAA,0.212
14,CCTCACCA,-0.134
15,CCTCATTC,-0.176
16,AACTCGCA,0.0388
17,GCTAAAAA,0.0668
18,GCAGAACC,-0.118
19,GATCGTAA,-0.068
